# Source: PubChem BioAssay AID1159580 (chemical genetic matrix, 2015)
# “And” between values parts separate entries of the source, which are not always exact repeats. Equal entries are not always repeated. Among all 5,500 compounds or so, about 2,000 (36%) were called active. Inconclusive results (about 18%) are left out. Some of the results follow. A number with no mark means an inactive call. Cut-off read from the data, not from the text of the source: active = normalized growth mostly below about 0.91 (no sharp cut-off); inconclusive = no clear call, values can overlap the other calls; inactive = mostly above about 0.92.
# Assay: chemical genetic growth profiling, strain panel (AID 1159580);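 note: tested at 20 µM; growth read once vehicle control cultures reached saturation at 30 °C; 1 = growth at the plate median or of vehicle wells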
# Conditions: S. cerevisiae deletion strains, growth OD
structure (smiles),measurement,setting,value
CCC(C)(C)C(=O)O[C@H]1C[C@@H](C)C=C2C=C[C@H](C)[C@H](CC[C@@H]3C[C@@H](O)CC(=O)O3)[C@H]21,normalized growth,"locus YAL013W, strain DEP1, stronger effect = lower value",0.99
same,normalized growth,"locus YAL021C, strain ccr4, stronger effect = lower value",0.703 (active)
same,normalized growth,"locus YAL026C, strain drs2, stronger effect = lower value",0.828 (active)
same,normalized growth,"locus YAL030W, strain snc1, stronger effect = lower value",1.01
same,normalized growth,"locus YBL061C, strain skt5, stronger effect = lower value",0.855 (active)
same,normalized growth,"locus YBR009C, strain hhf1, stronger effect = lower value",0.912
same,normalized growth,"locus YBR021W, strain FUR4, stronger effect = lower value",0.861
same,normalized growth,"locus YBR023C, strain chs3, stronger effect = lower value",0.841 (active)
same,normalized growth,"locus YBR171W, strain sec66, stronger effect = lower value",0.998
same,normalized growth,"locus YBR229C, strain ROT2, stronger effect = lower value",1.01
same,normalized growth,"locus YBR231C, strain swc5, stronger effect = lower value",0.776 (active)
same,normalized growth,"locus YBR279W, strain paf1, stronger effect = lower value",0.851 (active)
same,normalized growth,"locus YCL011C, strain gbp2, stronger effect = lower value",0.944
same,normalized growth,"locus YCL016C, strain dcc1, stronger effect = lower value",0.909 (active)
same,normalized growth,"locus YCL029C, strain bik1, stronger effect = lower value",1.04
same,normalized growth,"locus YCL061C, strain MRC1, stronger effect = lower value",1.01
same,normalized growth,"locus YCL069W, strain vba3, stronger effect = lower value",0.955
same,normalized growth,"locus YCR088W, strain abp1, stronger effect = lower value",1.02
same,normalized growth,"locus YDL005C, strain med2, stronger effect = lower value",1.02
same,normalized growth,"locus YDL035C, strain GPR1, stronger effect = lower value",0.97
same,normalized growth,"locus YDL040C, strain nat1, stronger effect = lower value",0.997
same,normalized growth,"locus YDL074C, strain BRE1, stronger effect = lower value",0.866
same,normalized growth,"locus YDL101C, strain DUN1, stronger effect = lower value",0.98
same,normalized growth,"locus YDL134C, strain PPH21, stronger effect = lower value",1.01
same,normalized growth,"locus YDL185W, strain tfp1, stronger effect = lower value",0.955
same,normalized growth,"locus YDL192W, strain arf1, stronger effect = lower value",1.02
same,normalized growth,"locus YDR001C, strain nth1, stronger effect = lower value",1.02
same,normalized growth,"locus YDR069C, strain doa4, stronger effect = lower value",1
same,normalized growth,"locus YDR101C, strain arx1, stronger effect = lower value",1.04
same,normalized growth,"locus YDR137W, strain rgp1, stronger effect = lower value",1.35 [resistant] (active)
same,normalized growth,"locus YDR150W, strain NUM1, stronger effect = lower value",1.01
same,normalized growth,"locus YDR159W, strain sac3, stronger effect = lower value",0.93
same,normalized growth,"locus YDR162C, strain NBP2, stronger effect = lower value",0.937
same,normalized growth,"locus YDR195W, strain ref2",1.01
same,normalized growth,"locus YDR297W, strain sur2, stronger effect = lower value",0.999
same,normalized growth,"locus YDR318W, strain mcm21, stronger effect = lower value",1
same,normalized growth,"locus YDR334W, strain swr1, stronger effect = lower value",0.941
same,normalized growth,"locus YDR335W, strain msn5, stronger effect = lower value",0.979
same,normalized growth,"locus YDR388W, stronger effect = lower value",1.02
same,normalized growth,"locus YDR392W, strain spt3, stronger effect = lower value",0.528 (active)
same,normalized growth,"locus YDR502C, strain sam2, stronger effect = lower value",1.02
same,normalized growth,"locus YEL003W, strain gim4, stronger effect = lower value",0.973
same,normalized growth,"locus YEL037C, strain rad23, stronger effect = lower value",1
same,normalized growth,"locus YEL061C, strain CIN8 (second series), stronger effect = lower value",0.988
same,normalized growth,"locus YEL061C, strain CIN8, stronger effect = lower value",0.995
same,normalized growth,"locus YER015W, strain faa2, stronger effect = lower value",0.842 (active)
same,normalized growth,"locus YER016W, strain bim1, stronger effect = lower value",0.953
same,normalized growth,"locus YER110C, stronger effect = lower value",1.04
same,normalized growth,"locus YER111C, strain swi4, stronger effect = lower value",1.01
same,normalized growth,"locus YER155C, strain BEM2 (second series), stronger effect = lower value",1
same,normalized growth,"locus YER155C, strain BEM2, stronger effect = lower value",0.996
same,normalized growth,"locus YER167W, strain BCK2, stronger effect = lower value",0.982
same,normalized growth,"locus YFR010W, strain ubp6, stronger effect = lower value",0.973
same,normalized growth,"locus YGL078C, strain dbp3, stronger effect = lower value",1.03
same,normalized growth,"locus YGL086W, strain mad1, stronger effect = lower value",0.991
same,normalized growth,"locus YGL167C, strain pmr1, stronger effect = lower value",1.01
same,normalized growth,"locus YGL173C, strain kem1, stronger effect = lower value",0.997
same,normalized growth,"locus YGL227W, strain vid30, stronger effect = lower value",1.02
same,normalized growth,"locus YGL240W, strain doc1, stronger effect = lower value",1.03
same,normalized growth,"locus YGL248W, strain PDE1, stronger effect = lower value",1.01
same,normalized growth,"locus YGL253W, strain hxk2, stronger effect = lower value",0.787 (active)
same,normalized growth,"locus YGR078C, strain PAC10, stronger effect = lower value",0.966
same,normalized growth,"locus YGR135W, strain pre9, stronger effect = lower value",1.01
same,normalized growth,"locus YGR229C, strain SMI1, stronger effect = lower value",0.783 (active)
same,normalized growth,"locus YGR252W, strain gcn5, stronger effect = lower value",0.983
same,normalized growth,"locus YHR013C, strain ard1, stronger effect = lower value",0.912
same,normalized growth,"locus YHR027C, strain rpn1, stronger effect = lower value",0.875 (active)
same,normalized growth,"locus YHR030C, strain SLT2, stronger effect = lower value",1.02 and 0.921
same,normalized growth,"locus YHR079C, strain IRE1 (second series), stronger effect = lower value",1.03
same,normalized growth,"locus YHR079C, strain IRE1, stronger effect = lower value",0.948
same,normalized growth,"locus YHR094C, strain hxt1, stronger effect = lower value",1.03
same,normalized growth,"locus YHR129C, strain ARP1, stronger effect = lower value",1.02
same,normalized growth,"locus YHR142W, strain chs7, stronger effect = lower value",0.79 (active)
same,normalized growth,"locus YHR200W, strain rpn10, stronger effect = lower value",1.03
same,normalized growth,"locus YIL066C, strain RNR3, stronger effect = lower value",0.992
same,normalized growth,"locus YIL073C, strain SPO22, stronger effect = lower value",0.902
same,normalized growth,"locus YIL125W, strain kgd1, stronger effect = lower value",1.04
same,normalized growth,"locus YIR030C, strain dcg1, stronger effect = lower value",1.05
same,normalized growth,"locus YJL092W, strain hpr5, stronger effect = lower value",1.01
same,normalized growth,"locus YJL095W, strain BCK1 (second series), stronger effect = lower value",0.951
same,normalized growth,"locus YJL095W, strain BCK1, stronger effect = lower value",0.893 and 0.915
same,normalized growth,"locus YJL115W, strain asf1, stronger effect = lower value",1.02
same,normalized growth,"locus YJL129C, strain trk1, stronger effect = lower value",0.934
same,normalized growth,"locus YJL134W, strain LCB3, stronger effect = lower value",1.01
same,normalized growth,"locus YJL154C, strain vps35, stronger effect = lower value",1.01
same,normalized growth,"locus YJL164C, strain tpk1, stronger effect = lower value",0.919
same,normalized growth,"locus YJL166W, strain qcr8, stronger effect = lower value",0.955
same,normalized growth,"locus YJL168C, strain set2, stronger effect = lower value",1.02
same,normalized growth,"locus YJL187C, strain SWE1 (second series), stronger effect = lower value",0.995
same,normalized growth,"locus YJL187C, strain SWE1, stronger effect = lower value",0.976
same,normalized growth,"locus YJR043C, strain POL32, stronger effect = lower value",1.01
same,normalized growth,"locus YJR066W, strain TOR1, stronger effect = lower value",0.84
